From PubChem BioAssay (NCI)
About 83,000 compounds went through this panel and 20% of them were active in at least one assay; those are over-represented in the sample as a whole.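 Activity criterion: percent growth below 10, measured after cells in 96-well plates were exposed to a single compound concentration for 48 hours.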 Values without a mark were called inactive. Activity calls are given as the source filed them.

Legend:
Assay in all cases: NCI-60 one-dose screen, 48 h (100 = growth as untreated, 0 = no growth, -100 = all killed)
[1] = tested on: SK-MEL-2 melanoma; conditions: 10 µM unless noted
[2] = tested on: EKVX NSCLC; conditions: 10 µM unless noted
[3] = tested on: TK-10 renal; conditions: 10 µM unless noted
[4] = tested on: ACHN renal; conditions: 10 µM unless noted
[5] = tested on: CAKI-1 renal; conditions: 10 µM unless noted
[6] = tested on: A498 renal; conditions: 10 µM unless noted
[7] = tested on: CCRF-CEM leukemia; conditions: 10 µM unless noted
[8] = tested on: SR leukemia; conditions: 10 µM unless noted
[9] = tested on: RPMI-8226 leukemia; conditions: 10 µM unless noted
[10] = tested on: OVCAR-8 ovarian; conditions: 10 µM unless noted
[11] = tested on: OVCAR-5 ovarian; conditions: 10 µM unless noted
[12] = tested on: OVCAR-4 ovarian; conditions: 10 µM unless noted
[13] = tested on: SK-OV-3 ovarian; conditions: 10 µM unless noted
[14] = tested on: IGROV1 ovarian; conditions: 10 µM unless noted
[15] = tested on: OVCAR-3 ovarian; conditions: 10 µM unless noted
[16] = tested on: HS 578T breast; conditions: 10 µM
[17] = tested on: NCI/ADR-RES ovarian; conditions: 10 µM unless noted
[18] = tested on: SN12C renal; conditions: 10 µM unless noted
[19] = tested on: UO-31 renal; conditions: 10 µM unless noted
[20] = tested on: MOLT-4 leukemia; conditions: 10 µM unless noted

## CCCCNCC(O)c1cc(-c2ccc(C(F)(F)F)cc2)nc(-c2ccc(C(F)(F)F)cc2)c1 (stereo not drawn)
[1]
  growth: -67.1% (active)
[2]
  growth: -61.8% (active)
[3]
  growth: -94.4% (active)
[4]
  growth: -71.6% (active)
[5]
  growth: -73% (active)
[6]
  growth: -68.1% (active)
[7]
  growth: -36.4% (active)
[8]
  growth: -63.7% (active)
[9]
  growth: -49.9% (active)
[10]
  growth: -71.1% (active)
[11]
  growth: -74.9% (active)
[12]
  growth: -93.9% (active)
[13]
  growth: -75.8% (active)
[14]
  growth: -59.7% (active)
[15]
  growth: -90.8% (active)
[16]
  growth: -57.8% (active)
[17]
  growth: -53.9% (active)

## COc1ccc(-c2nc(-c3cc(OC)cc(OC)c3)[nH]c2-c2ccc(OC)cc2)cc1
[1]
  growth: 29.4%
[18]
  growth: 70.6%
[19]
  growth: 36.1%
[3]
  growth: 62.2%
[4]
  growth: 41.3%
[5]
  growth: 44.5%
[6]
  growth: 66%
[7]
  growth: 11.1%
[20]
  growth: 14.2%
[8]
  growth: 25.3%
[9]
  growth: -11.6% (active)
[10]
  growth: 58.1%
[11]
  growth: 77.7%
[12]
  growth: 59.7%
[13]
  growth: 85.6%
[14]
  growth: 71.7%
[15]
  growth: 45.3%
[16]
  growth: 81.5%
[17]
  growth: 53.9%

## CC(COC(=O)c1ccccc1)N1CC2CCC(C1)O2 (stereo not drawn)
[1]
  growth: 107%
[18]
  growth: 99.8%
[19]
  growth: 86%
[3]
  growth: 111%
[4]
  growth: 104%
[5]
  growth: 96.5%
[6]
  growth: 89.5%
[7]
  growth: 92.7%
[20]
  growth: 100%
[8]
  growth: 93.2%
[9]
  growth: 99.1%
[10]
  growth: 93.9%
[11]
  growth: 101%
[12]
  growth: 107%
[13]
  growth: 96.1%
[14]
  growth: 113%
[15]
  growth: 104%
[16]
  growth: 105%
[17]
  growth: 111%

## O=C1C(Cl)=C(N/N=c2/[nH][nH]/c(=N/NC3=C(Cl)C(=O)c4ccccc4C3=O)c3ccccc23)C(=O)c2ccccc21
[1]
  growth: 96.4%
[18]
  growth: 56.4%
[19]
  growth: 54.7%
[3]
  growth: 130%
[4]
  growth: 61.9%
[5]
  growth: 104%
[6]
  growth: 57%
[7]
  growth: 16.5%
[20]
  growth: 11.4%
[8]
  growth: 19.7%
[9]
  growth: 33.8%
[10]
  growth: 78.1%
[11]
  growth: 119%
[12]
  growth: 78.5%
[13]
  growth: 73.6%
[14]
  growth: 59.6%
[15]
  growth: 66.2%
[16]
  growth: 37.4%
[17]
  growth: 66.1%

## Cc1ccc(N=CNN=C(N)N)cc1
[1]
  growth: 114%
[2]
  growth: 117%
[19]
  growth: 76.6%
[3]
  growth: 118%
[4]
  growth: 102%
[5]
  growth: 97%
[6]
  growth: 99.2%
[7]
  growth: 101%
[8]
  growth: 76.9%
[9]
  growth: 99.4%
[10]
  growth: 91%
[11]
  growth: 99.5%
[12]
  growth: 94.5%
[13]
  growth: 104%
[14]
  growth: 103%
[15]
  growth: 112%
[16]
  growth: 140%
[17]
  growth: 108%

## O=C(/C=C/c1cc([N+](=O)[O-])ccc1Cl)c1ccccc1
[1]
  growth: 107%
[2]
  growth: 84.6%
[19]
  growth: 70.8%
[3]
  growth: 112%
[4]
  growth: 91.2%
[5]
  growth: 73.2%
[6]
  growth: 86%
[7]
  growth: 68.7%
[20]
  growth: 78%
[9]
  growth: 20.9%
[10]
  growth: 96.3%
[11]
  growth: 96.1%
[12]
  growth: 97.2%
[13]
  growth: 95.4%
[14]
  growth: 70.5%
[15]
  growth: 102%
[16]
  growth: 98.6%
[17]
  growth: 93.6%

## CN1CCN(Cc2ccc(NC(=O)c3cncc(C#Cc4ncc5cnccn45)c3)cc2C(F)(F)F)CC1
[1]
  growth: -12.9% (active)
[2]
  growth: 77.2%
[19]
  growth: 18.3%
[3]
  growth: 81.4%
[4]
  growth: 30.7%
[5]
  growth: 31.5%
[6]
  growth: 65.2%
[7]
  growth: 41.9%
[20]
  growth: 43.5%
[8]
  growth: 50.8%
[9]
  growth: 44.3%
[10]
  growth: 70%
[11]
  growth: 35.1%
[12]
  growth: 41.3%
[13]
  growth: 42.8%
[14]
  growth: 42.2%
[15]
  growth: 69.6%
[16]
  growth: 52.2%
[17]
  growth: 92.7%

## CC(=O)c1c(O)c(C)c(O)c2c1OC1=CC(=O)/C(=C(/C)N)C(=O)C12C (stereo not drawn)
[1]
  growth: 94.8%
[18]
  growth: 92.8%
[19]
  growth: 77.8%
[3]
  growth: 99.4%
[4]
  growth: 88.4%
[5]
  growth: 87.1%
[6]
  growth: 74.1%
[7]
  growth: 93.1%
[20]
  growth: 73.3%
[8]
  growth: 69%
[9]
  growth: 68.6%
[10]
  growth: 81.8%
[11]
  growth: 98.5%
[12]
  growth: 88.1%
[13]
  growth: 101%
[14]
  growth: 89.1%
[15]
  growth: 103%
[16]
  growth: 91.5%

## C=CCn1c(SCC(=O)Nc2ccc(C(=O)/C=C/c3ccc(Cl)cc3)cc2)nnc1-c1ccc(Cl)cc1
[1]
  growth: 100%
[2]
  growth: 86.6%
[3]
  growth: 90.8%
[4]
  growth: 101%
[6]
  growth: 83.8%
[7]
  growth: 96.5%
[20]
  growth: 68.4%
[9]
  growth: 17.2%
[10]
  growth: 87.9%
[11]
  growth: 104%
[12]
  growth: 94.8%
[13]
  growth: 92%
[14]
  growth: 79.5%
[15]
  growth: 89.1%
[16]
  growth: 84.8%
[17]
  growth: 80.5%

## Cc1ccc(O)c(Cc2ccccc2)c1
[1]
  growth: 93.8%
[2]
  growth: 116%
[19]
  growth: 84%
[3]
  growth: 100%
[4]
  growth: 100%
[6]
  growth: 99.9%
[7]
  growth: 103%
[10]
  growth: 102%
[12]
  growth: 108%
[13]
  growth: 110%
[14]
  growth: 132%
[15]
  growth: 100%
[16]
  growth: 91.3%
[17]
  growth: 99.7%

## Cc1[nH]nc2ccc3nc(-c4ccc5[nH]ncc5c4)c4c(c3c12)CCCC4
[1]
  growth: -15.5% (active)
[2]
  growth: 20.2%
[19]
  growth: 12.8%
[3]
  growth: 10.3%
[4]
  growth: 6.93% (active)
[5]
  growth: 12.5%
[6]
  growth: -10.8% (active)
[7]
  growth: 16.8%
[20]
  growth: 3.85% (active)
[8]
  growth: 1.09% (active)
[9]
  growth: 13%
[10]
  growth: 28.2%
[11]
  growth: 46.6%
[12]
  growth: 38.4%
[13]
  growth: -19.6% (active)
[14]
  growth: 11.9%
[15]
  growth: 32.8%
[16]
  growth: -6.38% (active)
[17]
  growth: 40%

## COc1ccc2[nH]cc(/C=C3\C(=O)Nc4ccccc43)c2c1
[1]
  growth: 12.6%
[2]
  growth: 49%
[19]
  growth: -14.7% (active)
[3]
  growth: 53%
[4]
  growth: 34.6%
[5]
  growth: -0.757% (active)
[6]
  growth: 40.5%
[7]
  growth: 14%
[20]
  growth: 1.26% (active)
[8]
  growth: 2.21% (active)
[9]
  growth: 31.3%
[10]
  growth: 31.9%
[11]
  growth: 52.9%
[12]
  growth: 54.6%
[13]
  growth: 38.9%
[14]
  growth: -21.9% (active)
[15]
  growth: 35.5%
[16]
  growth: 33.2%
[17]
  growth: 23.1%

## COc1cccc(NC(=O)[C@H](C(C)C)n2c(=O)[nH]c3ccccc3c2=O)c1
[1]
  growth: 101%
[18]
  growth: 105%
[19]
  growth: 101%
[3]
  growth: 105%
[4]
  growth: 104%
[5]
  growth: 97.6%
[6]
  growth: 114%
[7]
  growth: 94.8%
[20]
  growth: 96.8%
[8]
  growth: 95.8%
[9]
  growth: 98.6%
[10]
  growth: 96.9%
[11]
  growth: 108%
[12]
  growth: 105%
[13]
  growth: 101%
[14]
  growth: 113%
[15]
  growth: 109%
[16]
  growth: 110%

## Cc1cc(NC(=O)c2ccc(N)cc2)ccc1N=Nc1ccc2cc(S(=O)(=O)O)cc(S(=O)(=O)O)c2c1
[1]
  growth: 121%
[2]
  growth: 99.9%
[19]
  growth: 101%
[3]
  growth: 97.9%
[4]
  growth: 95.2%
[5]
  growth: 91.5%
[6]
  growth: 90.6%
[7]
  growth: 87.1%
[20]
  growth: 112%
[8]
  growth: 107%
[9]
  growth: 94%
[11]
  growth: 98.7%
[12]
  growth: 117%
[13]
  growth: 103%
[14]
  growth: 102%
[16]
  growth: 110%
[17]
  growth: 108%

## Oc1ccc(-c2cnc(-c3ccccc3)[nH]2)c(O)c1
[1]
  growth: 137%
[2]
  growth: 107%
[19]
  growth: 88.7%
[3]
  growth: 112%
[4]
  growth: 109%
[6]
  growth: 110%
[20]
  growth: 94%
[8]
  growth: 40.2%
[9]
  growth: 38.7%
[10]
  growth: 119%
[11]
  growth: 116%
[12]
  growth: 106%
[13]
  growth: 113%
[14]
  growth: 94.3%
[15]
  growth: 107%
[16]
  growth: 97.7%
[17]
  growth: 113%

## FC(F)(F)C1=NNC(c2ccc3ccccc3c2)=NN1
[1]
  growth: 111%
[18]
  growth: 93.7%
[19]
  growth: 65.6%
[3]
  growth: 129%
[4]
  growth: 90.1%
[5]
  growth: 102%
[6]
  growth: 90.5%
[7]
  growth: 92.4%
[20]
  growth: 107%
[8]
  growth: 95%
[9]
  growth: 94%
[10]
  growth: 97.4%
[11]
  growth: 96.9%
[12]
  growth: 96.2%
[13]
  growth: 104%
[14]
  growth: 103%
[15]
  growth: 101%
[16]
  growth: 95.9%

## Cc1ccc(Nc2nc(NCCO)c3ccccc3n2)cc1C
[1]
  growth: 39.5%
[18]
  growth: 21.5%
[19]
  growth: 24.6%
[3]
  growth: 38.5%
[4]
  growth: 33.1%
[5]
  growth: 2.38% (active)
[6]
  growth: -11.9% (active)
[7]
  growth: 8.3% (active)
[20]
  growth: 24.1%
[8]
  growth: 19%
[9]
  growth: 19.7%
[10]
  growth: 9.74% (active)
[11]
  growth: 25.6%
[12]
  growth: 50.6%
[13]
  growth: -0.684% (active)
[14]
  growth: 20.2%
[15]
  growth: -9.61% (active)
[16]
  growth: 36.1%
